Assay outcomes (PubChem BioAssay)
SF1 inhibitor = inhibitors of human SF-1, primary screen, cell-based, CHO-K1, Gal4-SF-1 LBD, luciferase luminescence; Steroidogenic factor 1 (Homo sapiens), Q13285; CHO-K1 Gal4-SF-1 LBD luciferase reporter; inhibition, % at 10 µM; 65,000 compounds, 0.55% hits;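 active = inhibition above the mean inhibition of all tested compounds plus 3 SD, cut at about 48% in these data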
Target sequence (Q13285 whole entry, looked up, the tested form may be a part): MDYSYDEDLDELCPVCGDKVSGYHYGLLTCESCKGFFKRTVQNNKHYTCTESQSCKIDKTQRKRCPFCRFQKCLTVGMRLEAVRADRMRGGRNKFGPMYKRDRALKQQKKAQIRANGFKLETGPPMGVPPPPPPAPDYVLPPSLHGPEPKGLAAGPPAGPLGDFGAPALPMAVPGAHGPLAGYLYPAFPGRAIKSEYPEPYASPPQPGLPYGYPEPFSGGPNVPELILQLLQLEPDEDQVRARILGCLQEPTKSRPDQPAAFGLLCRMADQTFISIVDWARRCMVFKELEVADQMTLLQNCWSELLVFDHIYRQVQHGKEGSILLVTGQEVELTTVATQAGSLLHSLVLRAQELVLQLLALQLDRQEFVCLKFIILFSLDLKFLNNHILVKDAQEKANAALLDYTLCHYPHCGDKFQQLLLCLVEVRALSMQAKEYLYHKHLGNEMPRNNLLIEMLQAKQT
Each line names hits and unclear results; the compound was inactive in the other large screens. The sample as a whole holds a higher share of hits than the screen did.

CN1Cc2cc(C(=O)c3cc(Cl)cc(CSc4ncccn4)c3O)cnc2NC1=O	SF1 inhibitor 50.0
CCOc1ccccc1NC(=O)c1cccc(NC(=O)c2ccco2)c1	none
CCN(CC)c1ccc(NC(=O)c2ccccc2F)cc1	none
Cn1c(-c2ccc3ccccc3n2)nc2cnccc21	none
Cc1c(C(=O)N2CCOCC2)[nH]c2c1C(=O)CC(c1ccccc1Cl)C2 (stereo unspecified)	none
COCCCNc1oc(-c2ccccc2OC)nc1C#N	none
CC1C(O)=C(c2nc3ccccc3[nH]2)C(=N)N1c1ccccc1 (stereo unspecified)	none
CCOC(=O)C1CCN(Cc2ccc(O)c3ncccc23)CC1	SF1 inhibitor 76.9
CCOC(=O)N1CCC(NC(=O)c2ccc(OC)c(CN3CC(=O)N4CCCC4C3=O)c2)CC1 (stereo unspecified)	none
CCN(CC)CCNC(=O)C1c2cc(OC)c(OC)cc2C(=O)N2CCc3ccccc3C12 (stereo unspecified)	none
CNc1csc(C)c(C)c1=O	none
COc1cc2c(C#N)c(N3CCc4ccccc4C3)nc(N)c2c(N)n1	none
CCC(C)NS(=O)(=O)c1ccc(NC(=O)c2c(-c3ccccc3)noc2C)cc1 (stereo unspecified)	none
Cc1nc2ccc(C(=O)c3ccccc3)cc2[nH]1	none
CC(=O)c1sc(NC(=O)C2(F)C(F)(F)C(F)(F)C(F)(F)C(F)(F)C2(F)F)nc1C	SF1 inhibitor 92.6
CCc1ccc(-c2nc(CSCC(=O)NCCCN3CCCC3=O)c(C)o2)cc1	SF1 inhibitor 63.3
Cc1nc2ccc(NC(=O)Cn3cnc4c3c(=O)n(C)c(=O)n4C)cc2s1	none
Cc1ccc(O)c(C(=O)c2cnc3c(c2)CN(CCC(C)C)C(=O)N3)c1	none
CC1(C)Cc2c(c(-c3ccccc3)nc(N3CCCC3)c2C(N)=O)CO1	none
CC(=O)N1CCN(c2ccc(Oc3nc(-c4ccccc4)nc4ccccc34)cc2)CC1	none
CCOC(=O)C1CCCN(C(=O)C2CCN(S(=O)(=O)c3cnc[nH]3)CC2)C1 (stereo unspecified)	none
Cc1nc(-c2ccccc2)sc1C(N)=O	none
COc1ccc(Cn2c(C3CC3)nc3ccc(NC(=O)c4ccco4)cc3c2=O)cc1	none
CCOC(=O)C1CCCN(c2nc(C)nc3c2oc2ccccc23)C1 (stereo unspecified)	none
Cn1c(CSc2nc3ccccc3s2)nc2ccccc21	none
CC1CC(C)CN(C(=O)CSc2nnc(-c3ccc(Cl)s3)o2)C1 (stereo unspecified)	none
COCCNC(=O)c1ccc2ccccc2n1	none
CN(C(=O)C12CC3CC(CC(C3)C1)C2)C1CCS(=O)(=O)C1 (stereo unspecified)	none
CC(C)Oc1ccc(/C(O)=C2/C(=O)C(=O)N(CCN(C)C)C2c2ccco2)cc1 (stereo unspecified)	none
c1ccc(-c2cn3nc(-c4ccccc4)sc3n2)cc1	SF1 inhibitor 50.6
N#Cc1c(N2CCCC2)nc(N)c2c(N)nc(N3CCCC3)cc12	none
O=C(CCS(=O)(=O)c1ccc(Br)cc1)N1CCN(c2ccccc2F)CC1	none
COCCNC(=O)CSCc1nc(-c2ccc(SC)cc2)oc1C	SF1 inhibitor 90.0
Cc1ccc(OCc2nc(-c3ccccc3)no2)c(C)c1	none
COc1ccccc1C(=O)N1CCN(c2nc3cc(C)c(C)cc3cc2C#N)CC1	none
CCOc1ccc2[nH]c(=O)c(CN(CCO)C(=O)c3ccc(F)cc3)cc2c1	none
Cc1cc(/C=N/n2cnnc2)c(C)n1-c1ccc(OCc2ccccc2F)cc1	SF1 inhibitor 84.5
Cc1ccc(-c2nsc3c(N4CCC(C(N)=O)CC4)ncnc23)cc1	SF1 inhibitor 49
COc1ccc(C2CC(C(F)(F)F)n3nc(C(=O)NCc4cn(C)nc4C)c(Cl)c3N2)cc1 (stereo unspecified)	none
Cc1ccc2c(c1)nnn2C1CCN(S(=O)(=O)c2ccc(C(=O)N3CC(C)CC(C)C3)cc2)CC1 (stereo unspecified)	none
OCC1(C2=NOC(O)(C(F)(F)F)C2)CCCCC1 (stereo unspecified)	none
COc1ccc(C(=O)Nc2ccc(C)cn2)c(OC)c1	SF1 inhibitor 82.1
CCN(CC)c1ccc2cc(NC(=O)CCC(=O)O)c(=O)oc2c1	SF1 inhibitor 59.3
Cn1cccc1CNC(=O)Nc1ccc(Cl)c(Cl)c1	none
CC(C)n1nc(C(=O)NCCc2ccc(S(N)(=O)=O)cc2)c2ccccc2c1=O	none
O=C(Nc1cccc(-c2nc3ccccc3[nH]2)c1)c1ccco1	none
Cc1cc(C(=O)CNCc2ccco2)c(C)n1-c1ccc(F)cc1	none
O=C(NCCCn1ccnc1)C1c2ccccc2Oc2ccccc21	none
COc1ccccc1-c1nnc(Nc2nc3c(OC)cccc3s2)o1	SF1 inhibitor 67
Cc1ccc(NC(=O)NC2CCCCC2)cc1Cl	none
COCCn1c(SCCN2CCCCC2)nc2ccccc2c1=O	none
O=c1c2ccccc2nc2c3ccccc3c(N3CCOCC3)nn12	none
COc1ccc(C(=O)Nn2c(SCC(=O)NCc3ccco3)nc3ccccc3c2=O)cc1	SF1 inhibitor 61.9
CCCCN1CC(C(=O)NC2CCCCC2)CC1=O (stereo unspecified)	none
CCOC(=O)CSc1nnc(CNC(=O)c2ccc(OC)cc2OC)n1-c1ccc(OC)cc1	none
CC(=O)Nc1ccc(C(=O)Nc2ccc(S(=O)(=O)N3CCCC3)cc2)cc1	none
O=C(Nc1ccccc1NC(=O)NC1CCCCC1)NC1CCCCC1	SF1 inhibitor 83.9
O=C(c1ccccc1F)N1CCN(S(=O)(=O)c2ccc(S(=O)(=O)N3CCCCC3)cc2)CC1	none
O=C(COC(=O)Cn1cnc2ccccc21)NCCC1=CCCCC1	none
COc1ccc(-c2ccc(CCC(=O)O)n2C(C)C)cc1	none
CCn1ccnc1C(O)c1cccc(OC)c1OC (stereo unspecified)	none
FC(F)(F)c1cnc(Nc2ccc(N3CCOCC3)cc2)c(Cl)c1	none
CCOC(=O)N1CCC(NC(=O)C2CCCN(Cc3nc(-c4cccc(Cl)c4)oc3C)C2)CC1 (stereo unspecified)	SF1 inhibitor 58
c1ccc(-n2nnc3c(N4CCOCC4)ncnc32)cc1	SF1 inhibitor 52
CCOC(=O)N1CCC(NC(=O)C2CCN(Cc3nc(-c4ccc(CC)cc4)oc3C)CC2)CC1	none
O=C(CCC1CCCCC1)NCc1ccncc1	none
COc1ccc(-n2c(C)cc(C(=O)Cn3c(NCCO)nc4ccccc43)c2C)cc1	none
Cc1cc(C(=O)CSc2nc3ccccc3o2)c(C)n1C1CC1	none
O=C(Nc1ccc2c(c1)OCO2)c1cnn2cccnc12	none
Brc1cccc(-c2nnc(-c3ccccc3)o2)c1	none
Cc1ccc(Nc2nc(N)nc(CSc3nccn3C)n2)c(C)c1	none
CCOC(=O)c1sc(NC(=O)C2CC2)nc1C	none
COc1cc2c(C#N)c(N3CCN(c4ccccc4OC)CC3)nc(N)c2c(N)n1	SF1 inhibitor 72.6
COc1ccc(OCc2ccc(C(=O)O)cc2)cc1	none
CC(=O)N1CCc2cc3nc(C)cc(C)c3cc21	none
OC1CCCCC1Sc1nc2ccccc2s1 (stereo unspecified)	none
COC(=O)C(C)Oc1ccc2c3c(c(=O)oc2c1)CCCCC3 (stereo unspecified)	none
O=C(CN(c1ccc2c(c1)OCCO2)S(=O)(=O)c1ccccc1)NCc1ccco1	none
O=C(Nc1nc2ccccc2[nH]1)c1ccccc1F	SF1 inhibitor 83.6
Cc1nn(S(=O)(=O)N2CCCCC2)c(C)c1Br	none
O=C(CSc1nnnn1-c1ccccc1)NC(=O)Nc1ccc2c(c1)OCCO2	none
Cc1cc(C)nc(Nc2nc(=O)c3ccccc3s2)n1	none
O=C(NCCn1ccc2ccccc21)c1ccc2c(c1)OCO2	none
